# Screening results: PubChem, several laboratories
# DAT uptake mod = changed human dopamine transporter uptake under cocaine IC80; 1.3% of 110,000 active; Q01959; LLC-PK1 hDAT cells, [14C]-dopamine uptake with cocaine IC80; actives deviate in either direction; B-score at 10 µM;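 active = Z score or B-score, a plate-position-corrected score, falls beyond the plate's 99.7% confidence bounds, in either direction; inactive = both scores lie inside the 99.7% bounds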;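 also: scored against the spread of the other compound wells on the same plate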
# Target sequence (Q01959 whole entry, looked up): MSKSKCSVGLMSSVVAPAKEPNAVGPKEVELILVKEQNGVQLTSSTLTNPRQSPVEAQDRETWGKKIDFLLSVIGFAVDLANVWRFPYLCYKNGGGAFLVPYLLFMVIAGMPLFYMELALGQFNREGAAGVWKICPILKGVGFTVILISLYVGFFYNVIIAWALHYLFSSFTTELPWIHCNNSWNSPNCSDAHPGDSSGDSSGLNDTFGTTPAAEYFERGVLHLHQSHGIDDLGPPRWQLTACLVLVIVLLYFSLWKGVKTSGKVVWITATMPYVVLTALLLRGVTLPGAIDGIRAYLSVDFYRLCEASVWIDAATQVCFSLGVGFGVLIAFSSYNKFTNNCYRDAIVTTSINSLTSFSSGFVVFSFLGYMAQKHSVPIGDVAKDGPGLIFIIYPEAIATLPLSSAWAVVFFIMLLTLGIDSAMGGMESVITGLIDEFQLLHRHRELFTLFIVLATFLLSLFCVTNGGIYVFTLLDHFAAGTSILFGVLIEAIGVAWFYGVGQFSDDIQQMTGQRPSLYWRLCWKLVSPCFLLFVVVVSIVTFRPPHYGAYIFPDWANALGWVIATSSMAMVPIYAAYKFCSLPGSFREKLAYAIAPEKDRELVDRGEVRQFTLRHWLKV
# CYP2C9 inh = human CYP2C9 inhibition; 20% of 96,000 active; P11712; CYP2C9 Supersomes, luciferin-H conversion, luminescence; inhibition, % at 5 µM;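 active = blocking of liver enzyme CYP2C9 beyond about 50% at 5 µM, limit read from the data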
# CYP2C19 activ = activators of human cytochrome P450 2C19 | P33261 | 96,000 tested, under 10 active | AID 1025 | activation factor at 5 µM | recombinant CYP2C19, luciferin-H EGE luminescence; stronger effect = higher value; 0 = fully inhibited enzyme, 1 = untreated enzyme;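 active = activation factor of at least 2 at 5 µM in the primary screen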;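 also: 0 = wells with 2.5 mM tranylcypromine and 1 = vehicle-only wells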
# CYP2C19 inh = blocks human cytochrome P450 2C19 | inhibition, % at 5 µM | 21% of 96,000 active | CYP2C19 Supersomes, luciferin-H EGE luminescence, 30 min | P33261 | AID 778;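 active = CYP2C19 inhibition above a set limit at 5 µM in the primary screen, cut at about 50% in these data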;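 also: plate controls were negative control wells for no effect and 2.5 mM tranylcypromine positive control for full effect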
# D1 mod = D1 dopamine receptor (human) allosteric modulation; P21728; HEK293 D1, CRE-luciferase, dopamine EC30 potentiation; actives deviate in either direction; B-score at 10 µM; 5.9% of 58,000 active;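 active = luminescence count or its row- and column-corrected plate score outside the 99.7% band of the plate's sample wells, on either side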
# CYP2C9 activ = CYP2C9 (human) activation | 1.4% of 96,000 active | activation factor at 5 µM | recombinant CYP2C9, luciferin-H conversion, luminescence; stronger effect = higher value; factor 1 = untreated enzyme, 0 = blocked | P11712;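 active = activation factor of 2 or more for CYP2C9 at a 5 µM dose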;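 also: 0 = sulfaphenazole-blocked wells and 1 = vehicle-only wells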
# * = called active by the depositor; / = no result shown. This is a sample that favours compounds with a hit; in the whole collection about 28% have one here.
SMILES,DAT uptake mod,CYP2C9 inh,CYP2C19 activ,CYP2C19 inh,D1 mod,CYP2C9 activ
O=C(NCCO)c1cccc(Nc2nc(-c3ccccc3)c3cc(Cl)ccc3n2)c1,1.85,-4.1,0.8,16.5,/,1
Cc1c(NS(=O)(=O)c2cccs2)c(=O)n(-c2ccccc2)n1C,-0.396,29.1,0.4,55.1*,-0.63,0.7
COc1ccc(C(=O)Nc2cccc(OC(=O)c3ccc(C)c(C)c3)c2)cc1,/,69.9*,0.7,26.9,/,0.3
CCc1ccc(C(=O)COC(=O)c2ccc(-c3nnc(-c4ccccc4)o3)cc2)cc1,0.0217,-7.6,0.4,63.9*,/,1.1
N#Cc1ccccc1Sc1ccccc1C(=O)OCc1nnc(-c2ccccc2)o1,2.53*,58.4*,0.3,68.8*,-0.598,0.4
COC(=O)CSc1nc(C(C)C)nc2ccccc12,-0.474,43.4,0.2,80.0*,2.01,0.6
COc1ccc(Cc2nc(-c3ccc(Cl)cc3)no2)cc1,-0.153,2.6,1,-1.4,0.00689,1
Cc1ccc(S(=O)(=O)N2CCOCC2)cc1C(=O)NCc1ccc2c(c1)OCO2,-0.0277,48.0,0.8,24.6,/,0.5
O=C(CN1CCN(Cc2ccc3c(c2)OCO3)CC1)N1CCc2[nH]c3ccc(F)cc3c2C1,1.27,75.7*,0.2,84.5*,-1.82,0.2
Cc1ccc(CCNC(=O)C2CCCN(S(=O)(=O)c3c(C)noc3/C=C/N(C)C)C2)cc1 (configuration not stated),-0.143,69.0*,0.6,39.0,-0.21,0.3
CC1(C)CC(=O)c2sc(NC(=O)C3COc4ccccc4O3)nc2C1 (configuration not stated),0.167,14.1,1.2,-21.1,/,0.9
CCOC(=O)c1cc(-c2cccs2)nn1CCC#N,1.27,13.2,0.7,27.3,/,0.9
COC(=O)/C(C#N)=C1/SC=C(C)N1c1ccccc1,-0.0448,-16.2,1,1.9,0.525,1.2
CCC(C)(C)n1nnnc1C(c1ccccn1)N1CCN(c2cccc(OC)c2)CC1 (configuration not stated),0.235,/,/,/,/,/
CC1CN=C(N(C(=O)Nc2ccccc2)c2ccc(F)cc2)S1 (configuration not stated),-0.2,76.1*,0.2,75.9*,/,0.2
O=C(Nc1cc(Cl)cc(Cl)c1)c1ccc(Cn2c(=O)[nH]c3ccsc3c2=O)cc1,-1.28,/,/,/,/,/
CC(=O)Nc1ccc(N2C(C(C)=O)=NN(c3ccccc3)C2c2cccs2)cc1 (configuration not stated),-0.486,44.4,0.5,47.0,/,0.6
Cc1nn(-c2ccccc2)c(C)c1/C=N/n1c(-c2ccc(C(C)(C)C)cc2)n[nH]c1=S,0.368,81.8*,0.7,33.9,/,0.2
COc1ccc(Cc2nnc(SCC(=O)Nc3nc(C)cs3)o2)cc1,-0.656,6.3,0.9,6.9,0.821,0.9
CC(=O)N(NC(=O)c1ccccc1Cl)C1CC(=O)N(c2ccc(C)cc2)C1=O (configuration not stated),2.33,16.2,0.8,18.4,/,0.8
Clc1c(-c2nnc3n2CCC3)sc2ccccc12,2.19,-201.4,0.8,15.8,-1.06,3*
COCCn1c(N)c(C(=O)NCC2CCCO2)c2nc3ccccc3nc21 (configuration not stated),0.954,21.4,0.8,19.6,0.751,0.8
Cc1ccc(OCC(=O)Nc2cccc(-c3nnc(-c4ccccc4)o3)c2)cc1,/,/,/,/,-0.0505,/
CCOC(=O)c1cnn(-c2nc(-c3ccccc3)cs2)c1C(F)(F)F,0.652,87.8*,0.6,42.6,/,0.1
COC(=O)c1cn(CC(=O)N2CCCCCC2)c2ccccc12,0.0386,22.6,0.1,92.2*,/,0.8
SMILES,DAT uptake mod,CYP2C9 inh,CYP2C19 activ,CYP2C19 inh,D1 mod,CYP2C9 activ
Cc1ccc(S(=O)(=O)N2CCCC2C(=O)NC2=NCCS2)cc1 (configuration not stated),-0.816,-18.5,0.7,25.2,-0.208,1.2
Cc1cc(NC(=O)CSc2n[nH]c(-c3cccs3)n2)no1,0.261,45.7,0.7,33.0,/,0.5
CCC(C)N1CCN(C(=O)c2cccs2)CC1 (configuration not stated),-0.642,/,/,/,/,/
Cc1cc(C)n(Cc2cccc(F)c2)c(=O)c1C#N,0.0935,6.4,0.9,10.9,-0.338,0.9
CCOc1ccc(NC(=O)CN(c2cc(C)cc(C)c2)S(=O)(=O)c2c(C)noc2C)cc1,-0.257,/,/,/,-0.363,/
Clc1cc(NCc2cccs2)ccc1N1CCOCC1,-1.02,80.8*,0.1,93.8*,-0.262,0.2
Cc1nc(N2CCCC2)c2nnn(Cc3ccccc3Cl)c2n1,0.263,45.4,0.1,91.2*,/,0.5
O=C(COc1ccc(Cl)cc1Cl)NC(=O)N1CCOCC1,-0.139,-12.9,0.5,52.0*,-0.738,1.1
Cc1ccc(S(=O)(=O)/C(C#N)=C/c2c(N3CCN(C)CC3)nc3ccccn3c2=O)cc1,1.07,80.7*,0.8,16.9,-3,0.2
COc1ccc(S(=O)(=O)NCCSC(C)(C)C)c(Cl)c1Cl,-0.762,-217.7,0.1,94.5*,/,3.2*
CCOC(=O)CCNCC1COc2ccccc2O1 (configuration not stated),-0.563,1.8,0.3,74.8*,1.41,1
O=C(Oc1cc(-c2ccccc2)no1)c1ccc(Cl)cc1,-1.63,4.7,1.1,-8.8,/,1
CC(C)CC(=O)Nc1ccccc1N1CCOCC1,1.37,4.4,0.9,13.6,-0.342,1
Cc1oc(-c2ccc(Cl)cc2)nc1CN1CCCC(C(=O)NCc2ccco2)C1 (configuration not stated),0.865,35.1,0.6,37.8,-1.13,0.6
COC(=O)c1ccc(CSc2nc3ccccc3c(=O)n2-c2ccccc2)o1,1.14,73.6*,0.6,43.6,/,0.3
COC(=O)CSc1cc(C)nc2ccc(OC)cc12,-0.142,12.2,0.7,30.0,/,0.9
COc1ccc(NCc2nnc(SCC(=O)N3CCCc4ccccc43)o2)cc1,0.402,59.9*,0.6,39.9,0.0955,0.4
CCC(=O)Nc1ccc(S(=O)(=O)N2CCCCC2)cc1OC,1.07,-142.4,0.3,66.9*,/,2.4*
O=C(Nc1ccc(Cl)c(Cl)c1)c1ccncc1,1.13,53.7*,0,96.3*,-0.76,0.5
Clc1ccc(-c2nnsc2SCc2ccccc2)cc1,0.0744,25.5,1.1,-12.6,/,0.7
COc1cc2c(C(=O)N3CCN(C4CCCCC4)CC3)cn(CC(C)C)c(=O)c2cc1OC,0.0175,11.8,1.1,-7.5,-5.7*,0.9
Cc1noc(NS(=O)(=O)c2ccc(NC(=O)c3ccoc3C)cc2)c1C,1.15,3.8,1,0.1,-0.442,1
O=C(C1c2ccccc2Oc2ccccc21)N1CCN(c2ccc(Cl)cc2)CC1,/,84.7*,0.1,94.0*,/,0.2
Cc1nnc(SCC(=O)Nc2sc3c(c2C#N)CCCCC3)n1N,0.67,2.6,1,1.2,/,1
